Data taken from PubChem BioAssay (NCATS).
Records with an inconclusive call do not appear. A call without a number means that no potency is given here. The source made the active and inactive calls. Unless noted, calls follow the shape of the dose curve; as a rule, active = well fitted curve in the direction sought with a large enough effect; inconclusive = small, poorly fitted or top-dose-only effect, or another doubt; inactive = no such curve, though single readings can be large; an effect the other way counts as inactive or inconclusive.

Legend:
[1] = Nrf2 qHTS screen for inhibitors: Validation (AID 493153; active = well fitted inhibition curve with a large enough effect in the main read-out, with a control signal flat, not every such curve was filed as active); conditions: Potency: luciferase luminescence; viability change: measured here: cytotoxicity max response
Summary of the method: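 A549 cells carrying an ARE-driven firefly luciferase reporter, in 5% FBS OPTI-MEM, were treated with compounds in concentration-response for 18-24 h at 37°C. Viability was read by CellTiter-Fluor fluorescence, then Nrf2 activity by luciferase luminescence.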

[2] = biological target: Phosphoglycerate kinase, glycosomal (Trypanosoma brucei brucei) (UniProt P07378); test: qHTS Validation Assay to Find Inhibitors of Phosphoglycerate Kinase (AID 504547)
Phosphoglycerate kinase, glycosomal (Trypanosoma brucei brucei), sequence (P07378 whole entry, looked up): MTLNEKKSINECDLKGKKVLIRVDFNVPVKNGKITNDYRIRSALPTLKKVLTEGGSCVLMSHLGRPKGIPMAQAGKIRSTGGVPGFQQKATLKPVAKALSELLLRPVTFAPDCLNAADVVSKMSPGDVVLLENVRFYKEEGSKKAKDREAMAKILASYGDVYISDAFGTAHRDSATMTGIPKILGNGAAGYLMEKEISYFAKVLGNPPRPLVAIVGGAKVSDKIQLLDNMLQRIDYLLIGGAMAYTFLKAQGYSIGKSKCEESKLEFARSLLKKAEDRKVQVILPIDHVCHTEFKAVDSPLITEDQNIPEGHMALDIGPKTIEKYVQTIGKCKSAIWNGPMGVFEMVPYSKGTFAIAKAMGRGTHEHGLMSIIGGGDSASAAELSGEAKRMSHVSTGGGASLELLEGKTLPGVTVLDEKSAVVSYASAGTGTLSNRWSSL
Summary of the method: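 PGK activity was coupled to GAPDH (100nM final), which generates the unstable substrate 1,3-bisphosphoglycerate in-well. Reactions ran 60 minutes at room temperature in 100mM TEA pH 7.6, 5mM MgCl2, 0.01% Tween-20, then Kinase-Glo Plus luminescence was read.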

[3] = biological target: phosphoglycerate mutase (Leishmania major) (UniProt Q4Q090); test: qHTS Validation Assay to Find Inhibitors of Phosphoglycerate Mutase (AID 504548); conditions: Potency: inhibition qHTS;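 also: end-point luminescence from Kinase-GloPlus after the PGAM reaction; series mostly up to about 58 µM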
phosphoglycerate mutase (Leishmania major), sequence (Q4Q090 1-553): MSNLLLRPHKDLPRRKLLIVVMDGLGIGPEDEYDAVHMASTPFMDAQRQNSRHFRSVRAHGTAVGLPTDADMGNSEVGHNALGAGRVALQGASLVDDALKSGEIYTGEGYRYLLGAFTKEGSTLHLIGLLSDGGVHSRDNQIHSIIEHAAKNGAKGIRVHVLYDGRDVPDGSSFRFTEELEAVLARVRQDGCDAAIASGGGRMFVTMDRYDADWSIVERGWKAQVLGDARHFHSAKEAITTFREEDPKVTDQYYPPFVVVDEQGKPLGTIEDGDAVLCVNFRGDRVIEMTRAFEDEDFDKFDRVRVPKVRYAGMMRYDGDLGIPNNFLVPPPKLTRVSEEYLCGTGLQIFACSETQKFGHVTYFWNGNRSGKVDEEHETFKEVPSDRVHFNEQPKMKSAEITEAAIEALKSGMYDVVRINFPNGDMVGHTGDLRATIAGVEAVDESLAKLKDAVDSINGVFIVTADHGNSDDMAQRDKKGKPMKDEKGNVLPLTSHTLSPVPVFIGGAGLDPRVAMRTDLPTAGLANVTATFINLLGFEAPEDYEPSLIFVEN
Summary of the method: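 L. major PGAM (1.25nM final) was added to substrate buffer and pinned compound, incubated 45 minutes at room temperature, then Kinase-GloPlus added; luminescence read after 10 minutes. Buffer: 100 mM TEA pH 7.6, 5 mM MgCl2, 0.01% Tween-20.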

[4] = biological target: Ubiquitin carboxyl-terminal hydrolase 1 (Homo sapiens) (UniProt O94782); test: Inhibitors of USP1/UAF1: Pilot qHTS (AID 504865); also: nearly all actives have a fitted effect of over 35% in size; also: potency is read from the fitted curve at half-maximal effect
Ubiquitin carboxyl-terminal hydrolase 1 (Homo sapiens), sequence (O94782 whole entry, looked up): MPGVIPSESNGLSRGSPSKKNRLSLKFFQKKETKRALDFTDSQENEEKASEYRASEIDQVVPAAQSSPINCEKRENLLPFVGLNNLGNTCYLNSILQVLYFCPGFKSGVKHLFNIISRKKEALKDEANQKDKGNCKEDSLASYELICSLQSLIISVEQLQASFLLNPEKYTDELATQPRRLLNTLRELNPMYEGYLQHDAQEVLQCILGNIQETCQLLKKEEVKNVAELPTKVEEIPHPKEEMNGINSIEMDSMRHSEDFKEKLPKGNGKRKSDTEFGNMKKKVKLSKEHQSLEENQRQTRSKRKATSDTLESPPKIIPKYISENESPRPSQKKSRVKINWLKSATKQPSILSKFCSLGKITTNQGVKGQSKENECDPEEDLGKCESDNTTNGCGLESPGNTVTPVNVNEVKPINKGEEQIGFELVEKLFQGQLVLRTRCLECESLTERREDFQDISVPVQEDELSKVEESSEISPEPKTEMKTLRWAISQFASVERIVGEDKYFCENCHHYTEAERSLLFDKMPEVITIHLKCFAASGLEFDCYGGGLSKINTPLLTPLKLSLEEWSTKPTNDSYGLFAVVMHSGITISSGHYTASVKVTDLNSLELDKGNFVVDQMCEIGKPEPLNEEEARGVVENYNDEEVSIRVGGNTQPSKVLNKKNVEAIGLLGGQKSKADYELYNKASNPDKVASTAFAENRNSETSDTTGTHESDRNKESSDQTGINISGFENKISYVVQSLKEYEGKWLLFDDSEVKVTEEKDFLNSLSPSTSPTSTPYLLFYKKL
Summary of the method: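 Deubiquitinase activity followed as kinetic rhodamine fluorescence release from 150 nM Ub-Rho. 1 nM USP1/UAF1 with compound, after 15 min room-temperature preincubation, in HEPES pH 7.8 buffer containing TCEP, EDTA, BSA and Tween-20.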

[5] = qHTS for Inhibitors of ATXN expression: Validation (AID 588378); also: series mostly up to about 57 µM; nearly all actives have a fitted effect of over 75% in size
Summary of the method: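 Luciferase luminescence (Bright-Glo) from an ATXN2-FFLuc HEK293 line after 24 h compound exposure at 37 °C, preceded by a CellTiter-Fluor fluorescence viability read. Serial dilutions of a reference ATXN2 inhibitor and a luciferase inhibitor served as controls.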

[6] = qHTS for Inhibitors of Cell Surface uPA Generation: Validation Assay (AID 493164);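 also: RAW 264.7 macrophage cells exposed to compound for 18 h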
Summary of the method: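 RAW 264.7, 4000 cells/well, o/n plating; cpd 7-pt 1:5 dilution 2.45 nM–38.3 uM final; 18 h, 37 C/5% CO2; ATP-Lite, 5 s luminescence exposure.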

[7] = biological target: Galactokinase (Homo sapiens) (UniProt P51570); test: qHTS Validation Assay for Inhibitors of Human Galactokinase (GALK) (AID 493189)
Galactokinase (Homo sapiens), sequence (P51570 whole entry, looked up): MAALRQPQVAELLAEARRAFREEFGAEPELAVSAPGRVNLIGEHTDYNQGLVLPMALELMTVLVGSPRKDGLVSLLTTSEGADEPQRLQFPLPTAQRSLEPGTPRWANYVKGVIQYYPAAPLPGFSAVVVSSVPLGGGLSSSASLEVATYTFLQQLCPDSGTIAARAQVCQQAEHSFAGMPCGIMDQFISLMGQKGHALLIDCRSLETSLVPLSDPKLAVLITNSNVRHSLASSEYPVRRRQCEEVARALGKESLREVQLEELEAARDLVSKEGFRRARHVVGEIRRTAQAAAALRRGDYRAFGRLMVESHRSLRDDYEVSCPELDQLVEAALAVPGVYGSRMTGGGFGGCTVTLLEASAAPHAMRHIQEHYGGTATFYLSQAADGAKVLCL
Summary of the method: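 Inhibition was measured as remaining ATP, detected by luciferase luminescence after a 1 h room-temperature reaction. Final conditions: 5 nM GALK, 100 uM galactose, 35 uM ATP, pH 8.0 HEPES buffer.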

[8] = Validation screen for small molecules that induce DNA re-replication in SW480 colon adenocarcinoma cells (AID 504364)
Summary of the method: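 SW480 cells seeded at 250 per well were exposed to compound or DMSO for 48 hr at 37 C, 5% CO2, then stained with Hoechst for 40 min. DNA content per nucleus was imaged (405 nm ex, 500-530 nm em).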

[9] = biological target: Peptidyl-prolyl cis-trans isomerase NIMA-interacting 1 (Homo sapiens) (UniProt Q13526); test: qHTS Validation Assay to Find Inhibitors of Pin1 (AID 504536; active = well fitted inhibition curve with a large enough effect in the polarisation, with a control signal flat, not every such curve was filed as active; the % refers to the polarisation)
Peptidyl-prolyl cis-trans isomerase NIMA-interacting 1 (Homo sapiens), sequence (Q13526 whole entry, looked up): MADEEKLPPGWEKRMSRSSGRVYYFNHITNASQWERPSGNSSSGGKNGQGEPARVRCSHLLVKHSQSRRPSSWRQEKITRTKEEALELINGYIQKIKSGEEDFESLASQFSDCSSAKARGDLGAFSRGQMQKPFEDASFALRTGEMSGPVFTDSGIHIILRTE
Summary of the method: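 Fluorescence polarization competition: compounds (titration) displace HiFluor-488-labeled Pin1-1b peptide from Pin1 (0.3 uM final) in pH 7.5 HEPES buffer with DTT, 10 min at room temperature; %Activity normalized to no-enzyme wells, curves fitted.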

[10] = qHTS for Inhibitors of ATXN expression: Validation of Cytotoxic Assay (AID 588349)
Summary of the method: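 HEK293 cells were dosed with titrated compounds for 72 hr at 37 degrees C. Viability was read by CellTiter Glo luminescence, with intracellular ATP as the marker of cell survival.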

[11] = biological target: DNA dC->dU-editing enzyme APOBEC-3G (Homo sapiens) (UniProt Q9HC16); test: qHTS for inhibitors of Vif-A3G interactions: Validation (AID 588379)
DNA dC->dU-editing enzyme APOBEC-3G (Homo sapiens), sequence (Q9HC16 whole entry, looked up): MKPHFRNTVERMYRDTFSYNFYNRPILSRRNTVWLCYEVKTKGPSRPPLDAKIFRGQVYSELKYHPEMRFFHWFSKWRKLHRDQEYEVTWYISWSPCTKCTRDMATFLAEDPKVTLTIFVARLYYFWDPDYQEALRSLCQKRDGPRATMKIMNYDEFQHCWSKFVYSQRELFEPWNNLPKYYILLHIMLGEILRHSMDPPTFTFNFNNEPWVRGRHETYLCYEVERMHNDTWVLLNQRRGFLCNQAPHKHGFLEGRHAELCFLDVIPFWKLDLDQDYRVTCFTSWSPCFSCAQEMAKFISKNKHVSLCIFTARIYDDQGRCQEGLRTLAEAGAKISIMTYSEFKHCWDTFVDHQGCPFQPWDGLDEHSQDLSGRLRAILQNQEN
Summary of the method: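 HeLa cells stably expressing Vif and A3G-eYFP, 700 cells/well, incubated overnight at 37 deg C, then exposed to compound overnight at 37 deg C. Inhibition of Vif-mediated degradation read as increased yellow fluorescence (Ex 488/Em 500-530) by laser-scanning cytometry.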

[12] = biological target: Estrogen receptor (Homo sapiens) (UniProt P03372); test: qHTS assay for small molecule agonists of estrogen receptor alpha signaling (AID 588514; calls by dose curve; also: nearly all actives have a fitted effect of over 70% in size)
Estrogen receptor (Homo sapiens), sequence (P03372 whole entry, looked up): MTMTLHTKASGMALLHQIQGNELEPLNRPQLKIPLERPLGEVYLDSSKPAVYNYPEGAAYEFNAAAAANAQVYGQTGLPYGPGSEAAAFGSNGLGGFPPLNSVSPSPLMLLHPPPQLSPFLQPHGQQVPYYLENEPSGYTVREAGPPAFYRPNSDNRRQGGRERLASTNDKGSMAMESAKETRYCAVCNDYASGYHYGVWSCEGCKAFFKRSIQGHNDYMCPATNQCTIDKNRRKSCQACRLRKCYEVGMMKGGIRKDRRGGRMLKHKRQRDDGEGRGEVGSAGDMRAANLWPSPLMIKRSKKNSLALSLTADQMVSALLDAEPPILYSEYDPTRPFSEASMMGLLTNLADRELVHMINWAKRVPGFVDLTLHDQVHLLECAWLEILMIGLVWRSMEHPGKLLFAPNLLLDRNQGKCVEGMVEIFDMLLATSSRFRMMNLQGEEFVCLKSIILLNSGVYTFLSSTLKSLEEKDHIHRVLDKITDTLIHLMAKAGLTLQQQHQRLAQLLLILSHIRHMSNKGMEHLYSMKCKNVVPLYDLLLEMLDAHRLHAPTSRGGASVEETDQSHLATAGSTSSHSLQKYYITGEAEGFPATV
Summary of the method: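 ER-alpha-UAS-bla GripTite HEK 293 cells in medium with 2% charcoal/dextran-treated FBS were treated with compound titrations at 37 C for 18 hrs; beta-lactamase reporter read by CCF4 fluorescence after 2 hrs at RT.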

[13] = biological target: Bile acid receptor (Homo sapiens) (UniProt Q96RI1); test: qHTS assay for small molecule antagonists of farnesoid X receptor signaling (AID 588526; calls by dose curve)
Bile acid receptor (Homo sapiens), sequence (Q96RI1 whole entry, looked up): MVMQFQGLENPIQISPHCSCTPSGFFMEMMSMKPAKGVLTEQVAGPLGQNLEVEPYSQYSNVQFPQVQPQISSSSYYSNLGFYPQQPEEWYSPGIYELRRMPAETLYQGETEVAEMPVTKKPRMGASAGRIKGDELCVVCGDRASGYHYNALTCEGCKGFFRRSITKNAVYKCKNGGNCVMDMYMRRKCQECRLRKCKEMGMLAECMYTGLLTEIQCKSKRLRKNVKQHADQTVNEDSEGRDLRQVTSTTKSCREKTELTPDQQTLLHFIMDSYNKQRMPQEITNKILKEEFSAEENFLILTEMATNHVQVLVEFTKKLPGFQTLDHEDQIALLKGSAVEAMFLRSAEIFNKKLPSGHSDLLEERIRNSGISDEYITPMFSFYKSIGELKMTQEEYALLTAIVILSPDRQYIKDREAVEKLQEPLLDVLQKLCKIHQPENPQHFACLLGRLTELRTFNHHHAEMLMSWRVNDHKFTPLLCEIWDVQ
Summary of the method: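 Antagonist mode: titrated compounds tested against chenodeoxycholic acid stimulation (normalized to 50 uM CDCA and DMSO) in GeneBLAzer HEK293T cells for 16 h. Beta-lactamase read by CCF4 fluorescence; IC50 from Hill fits.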

[14] = biological target: Glucocorticoid receptor (Homo sapiens) (UniProt P04150); test: qHTS assay for small molecule agonists of glucocorticoid receptor signaling (AID 588532; active = well fitted curve in the direction sought with a large enough effect in the signal ratio, with a control signal flat; the % refers to the signal ratio); conditions: HeLa MMTV-bla, beta-lactamase ratio, agonist, 18 h; stronger effect = higher value; percent of dexamethasone control, DMSO zero
Glucocorticoid receptor (Homo sapiens), sequence (P04150 whole entry, looked up): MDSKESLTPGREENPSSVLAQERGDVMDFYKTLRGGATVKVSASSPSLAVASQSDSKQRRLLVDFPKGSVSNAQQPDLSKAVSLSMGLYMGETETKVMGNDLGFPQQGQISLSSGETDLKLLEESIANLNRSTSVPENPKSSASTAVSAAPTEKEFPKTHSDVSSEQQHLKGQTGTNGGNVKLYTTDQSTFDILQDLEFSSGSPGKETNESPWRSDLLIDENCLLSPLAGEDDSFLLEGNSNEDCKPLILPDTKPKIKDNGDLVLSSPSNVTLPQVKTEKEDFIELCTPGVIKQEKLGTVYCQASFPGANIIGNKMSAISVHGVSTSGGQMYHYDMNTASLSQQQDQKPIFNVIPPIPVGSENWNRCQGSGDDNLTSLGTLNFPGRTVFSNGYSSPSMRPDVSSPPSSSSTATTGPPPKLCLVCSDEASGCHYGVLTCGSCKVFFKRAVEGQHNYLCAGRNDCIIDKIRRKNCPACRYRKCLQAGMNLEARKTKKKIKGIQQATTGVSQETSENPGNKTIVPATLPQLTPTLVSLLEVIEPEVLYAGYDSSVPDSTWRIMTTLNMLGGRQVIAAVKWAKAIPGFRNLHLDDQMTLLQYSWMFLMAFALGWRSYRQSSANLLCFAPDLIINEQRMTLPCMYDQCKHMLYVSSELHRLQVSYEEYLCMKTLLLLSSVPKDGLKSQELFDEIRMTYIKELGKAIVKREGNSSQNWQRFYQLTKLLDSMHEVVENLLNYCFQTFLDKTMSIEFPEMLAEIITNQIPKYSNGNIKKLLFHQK
Summary of the method: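 MMTV-bla HeLa beta-lactamase reporter cells in 1% charcoal/dextran FBS medium, compounds up to 92 uM for 18 h at 37 C, CCF4 readout; normalized to 0.1 uM dexamethasone (100%), EC50 and efficacy from Hill fits.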

Structure (SMILES): CN1Cc2sccc2C(c2ccc(O)c(O)c2)C1 (stereo unspecified)
- Potency [1]: inactive
- viability change [1]: 12.4%
- Potency [2]: inactive
- Potency [3]: inactive
- Potency [4]: inactive
- Potency [5]: inactive

Structure (SMILES): Clc1nccc2c1ccc1ccccc12
- outcome [6]: inactive
- Potency [7]: inactive
- Potency [8]: inactive
- Potency [9]: inactive
- Potency [2]: inactive
- Potency [3]: inactive
- Potency [4]: inactive
- Potency [10]: inactive
- Potency [5]: inactive

Structure (SMILES): O=c1[nH]c2ccccc2c2ccccc12
- outcome [6]: inactive
- Potency [7]: inactive
- Potency [8]: inactive
- Potency [9]: inactive
- Potency [2]: inactive
- Potency [3]: inactive
- Potency [4]: inactive
- Potency [10]: inactive
- Potency [5]: inactive

Structure (SMILES): O=C(O)c1cc2cc(F)ccc2[nH]1
- outcome [6]: inactive
- Potency [7]: inactive
- Potency [8]: inactive
- Potency [9]: inactive
- Potency [2]: inactive
- Potency [3]: inactive
- Potency [4]: inactive
- Potency [10]: inactive
- Potency [5]: inactive

Structure (SMILES): CC(C)C[C@H](NC(=O)[C@H](O)[C@H](N)Cc1ccccc1)C(=O)O
- outcome [6]: inactive
- Potency [7]: inactive
- Potency [8]: inactive
- Potency [9]: inactive
- Potency [2]: inactive
- Potency [3]: inactive
- Potency [4]: inactive
- Potency [10]: inactive
- Potency [5]: inactive

Structure (SMILES): C=C1C(=O)O[C@@H]2[C@H]3O[C@]3(C)CCC=C(C)CC[C@@H]12
- outcome [6]: inactive
- Potency [7]: inactive
- Potency [8]: inactive
- Potency [9]: inactive
- Potency [2]: inactive
- Potency [3]: inactive
- Potency [4]: inactive
- Potency [11]: inactive

Structure (SMILES): C/C(=C\c1ccc(C(=O)O)cc1)c1ccc2c(c1)C(C)(C)CCC2(C)C
- outcome [6]: inactive
- Potency [7]: inactive
- Potency [8]: inactive
- Potency [2]: inactive
- Potency [3]: inactive
- Potency [4]: 31.6 µM (active)
- Potency [10]: inactive
- Potency [5]: inactive
- Potency [11]: inactive
- Potency [12]: inactive
- outcome [13]: inactive
- activation [14]: -4.65% (inactive)

Structure (SMILES): O=c1[nH]c2cc(Cl)ccc2c(O)c1-c1ccc(Oc2ccccc2)cc1
- outcome [6]: inactive
- Potency [7]: inactive
- Potency [8]: inactive
- Potency [9]: inactive
- Potency [3]: inactive
- Potency [4]: inactive
- Potency [10]: inactive

Structure (SMILES): N=C(N)SCCc1cnc[nH]1
- outcome [6]: inactive
- Potency [7]: inactive
- Potency [8]: inactive
- Potency [9]: inactive
- Potency [2]: inactive
- Potency [3]: inactive
- Potency [4]: inactive
- Potency [10]: inactive
- Potency [11]: inactive

Structure (SMILES): Cc1ccc([N+](=O)[O-])cc1S(=O)(=O)N(C)C
- outcome [6]: inactive
- Potency [7]: inactive
- Potency [8]: inactive
- Potency [9]: inactive
- Potency [2]: inactive
- Potency [3]: inactive
- Potency [4]: inactive
- Potency [10]: inactive
- Potency [5]: inactive

Structure (SMILES): NC(Cc1cccc(-c2ccccc2CP(=O)(O)O)c1)C(=O)O (stereo unspecified)
- outcome [6]: inactive
- Potency [7]: inactive
- Potency [8]: inactive
- Potency [9]: inactive
- Potency [2]: inactive
- Potency [3]: inactive
- Potency [10]: inactive

Structure (SMILES): N[C@@H](CCCC(=O)O)C(=O)O
- outcome [6]: inactive
- Potency [7]: inactive
- Potency [8]: inactive
- Potency [9]: inactive
- Potency [2]: inactive
- Potency [3]: inactive
- Potency [4]: inactive
- Potency [10]: inactive
- Potency [5]: inactive

Structure (SMILES): COc1ccc2c(c1)c(CC(=O)O)c(C)n2Cc1ccc(Cl)cc1
- outcome [6]: inactive
- Potency [7]: inactive
- Potency [8]: inactive
- Potency [2]: inactive
- Potency [3]: inactive
- Potency [4]: inactive
- Potency [10]: inactive
- Potency [5]: inactive
